Screening data: PubChem BioAssay, National Center for Advancing Translational Sciences (NCATS)
TSHR agonist: qHTS Assay for Agonists of the Thyroid Stimulating Hormone Receptor; Thyrotropin receptor (Homo sapiens), P16473; AID 926, 2007; HEK293-CNG-TSHR cells (CNG channel as cAMP sensor), membrane potential dye, cAMP; 73,000 tested, 0.48% active; Potency, µM (doses to about 57.1 µM), without a hit: top-dose activation, usual class: activators; active means well fitted activation curve with a large enough effect in the main read-out, with a control signal flat, not every such curve was filed as active; inconclusive means small, poorly fitted or top-dose-only effect, or a change in a side signal; inactive means no such curve, though single readings can be large or run the other way; % of control where 0% means no effect;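 further: the control signal comes from parental cells without the receptor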
Target sequence (P16473 whole entry, looked up): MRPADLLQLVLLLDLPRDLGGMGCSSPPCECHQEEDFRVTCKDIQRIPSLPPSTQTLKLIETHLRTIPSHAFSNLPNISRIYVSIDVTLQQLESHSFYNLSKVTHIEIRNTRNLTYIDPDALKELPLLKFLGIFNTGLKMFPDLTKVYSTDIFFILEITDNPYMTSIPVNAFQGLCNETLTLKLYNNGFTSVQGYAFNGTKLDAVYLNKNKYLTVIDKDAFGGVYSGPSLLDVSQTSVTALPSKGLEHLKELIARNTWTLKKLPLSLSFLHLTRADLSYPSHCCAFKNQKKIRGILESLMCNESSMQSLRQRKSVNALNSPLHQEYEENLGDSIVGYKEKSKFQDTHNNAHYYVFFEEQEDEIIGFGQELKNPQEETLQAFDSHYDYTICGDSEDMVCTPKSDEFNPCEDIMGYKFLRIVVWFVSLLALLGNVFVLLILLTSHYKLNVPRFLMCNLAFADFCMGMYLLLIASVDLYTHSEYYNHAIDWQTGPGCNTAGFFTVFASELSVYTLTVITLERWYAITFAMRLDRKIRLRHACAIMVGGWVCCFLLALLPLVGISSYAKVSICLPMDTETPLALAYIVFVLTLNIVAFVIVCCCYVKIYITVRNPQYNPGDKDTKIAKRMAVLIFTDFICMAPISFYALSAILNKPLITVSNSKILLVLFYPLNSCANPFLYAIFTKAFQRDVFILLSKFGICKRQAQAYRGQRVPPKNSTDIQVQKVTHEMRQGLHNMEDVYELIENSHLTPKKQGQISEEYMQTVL
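cAMP rise detected as CNG-channel membrane depolarization by fluorescent dye (emission 590 nm), 30 min after compound, following 60 min dye loading containing 100 uM RO 20-1724 at room temperature. Cells: TSHR/CNG HEK 293, with parental CNG HEK 293 as control.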
IkB signaling: IkB Signaling. ABC-DLBCL IkBa-CBG/CBR dual luciferase ratio, 4 h; response scale: scaled: untreated 0%, proteasome inhibitor 100%. Potency, µM (series often up to 57.1 µM), for the others: at the top dose IkBa stabilization activation. 110,000 tested, 0.04% active; active means well fitted curve in the direction sought with a large enough effect in the signal ratio, not every such curve was filed as active; inconclusive means small, poorly fitted or top-dose-only effect, or a change in a side signal; the % refers to the signal ratio;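 further: the direction sought is a rising ratio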
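In this assay, an IκBα–CBG68 fusion accumulates when IKK-driven degradation is blocked; native CBR normalizes for cell number. OCI-Ly3 cells were treated 4 h with compound and doxycycline, then green and red light read after Chroma-Glo addition.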
Hsp90 Hop PPI: qHTS Assay for Disrupters of an Hsp90 Co-Chaperone Interaction; 71,000 tested, 0.44% active; AlphaScreen TPR2A-His6 binding biotin-Hsp90 C-terminal peptide; AID 595, 2007; Hsp90 C-terminal peptide / TPR2A (Hop) interaction, human; Potency, µM (series often up to 57 µM), for the others: at the highest dose activity change, negative = inhibition; active means well fitted curve in either direction with a large enough effect; inconclusive means small, poorly fitted or top-dose-only effect, or another doubt; further: on the % scale 0 is the no-effect control and ±100 the full control effect
HEK293 cAMP cs: qHTS Assay for Agonists of the Thyroid Stimulating Hormone Receptor: Activators of Intracellular cAMP Concentrations in Parental HEK 293; parental HEK293 CNG cAMP sensor, membrane potential fluorescence; Potency, µM (doses to about 57.1 µM), without a hit: at the highest dose activation, most hits filed as activators; 73,000 tested, 2.5% active; active means well fitted activation curve with a large enough effect; inconclusive means small, poorly fitted or top-dose-only effect; inactive means no such curve, though single readings can be large or run the other way; further: % of control where 0% means no effect; nearly all actives have a fitted effect of over 55% in size
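Parental HEK 293 cells stably expressing a cAMP-gated CNG channel were loaded with membrane potential dye containing 100 uM RO 20-1724 for 60 min. Compound added for 30 min; depolarization read as fluorescence intensity at 590 nm.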
CRE-bla Fsk: Cell signaling CRE-BLA (Fsk stim). CHO CRE-bla reporter (cAMP response element driving beta-lactamase), forskolin EC10, beta-lactamase ratio. Potency, µM (series often up to 38.2 µM), inactives show top-dose activity change, negative = inhibition, usual class: activators. 71,000 tested, 2.5% active; active means well fitted activation curve with a large enough effect in the signal ratio, with a control signal flat, not every such curve was filed as active; inconclusive means small, poorly fitted or top-dose-only effect, or effect the other way, or a change in a side signal; the % refers to the signal ratio; further: % of control where 0% means no effect
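The 460nm/530nm emission ratio after CCF4 loading defined %Activity, from which AC50 values were obtained. CRE-bla CHO cells received compound dilution series together with an EC10 level of NKH 477 for 3 hours at 37 degrees Celsius.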
An asterisk follows results filed as active; ? = inconclusive; / = no result given; [ ] = dose if it differs, or a comment. Sampled rows, rich in hits. Any-hit rate of the full collection: about 3.5%. Potency means the concentration at half of the fitted maximal effect.

SMILES	TSHR agonist	IkB signaling	Hsp90 Hop PPI	HEK293 cAMP cs	CRE-bla Fsk
COc1ccc(-c2nc3cnc(N4CCNCC4)nc3n(C3CC3)c2=O)cc1	?	-1.4%[11.4 µM]	-1.9%	?	?
CN(C)C[C@@H](O)c1ccc(Cl)c2ccccc12	11.7%[11.4 µM]	0.6%[11.4 µM]	?	19.6%[11.4 µM]	-11.0%[7.6 µM]
COC(=O)[C@@]1(Cc2ccc(OC)cc2)[C@H]2c3cc(C(=O)N(C)C)n(Cc4ccsc4Br)c3C[C@H]2CN1C(=O)c1ccccc1	?	/	-22.8%	6.31µM*	?
CC(CN(C)C)NC(=O)c1ccc(-n2c(=O)c(=O)[nH]c3ccccc32)cc1 (stereo not drawn)	6.3%	/	/	-13.4%	/
COCCn1c(C)cc(O)c(C(c2ccccc2Cl)N2CCN(c3ccccc3)CC2)c1=O (stereo not drawn)	/	-0.2%	/	/	/
Cc1ccc2c(CN3CCN(Cc4ccc5c(c4)OCO5)CC3)cc(=O)oc2c1C	?	-0.3%	0.7%	?	2.0%
Cc1ccc(NC(=O)CN(c2cc(C)cc(C)c2)S(=O)(=O)c2c(C)noc2C)nc1	?	?	1.1%	20µM*	7.0%
NC(=O)C[C@@H](N)c1nn[nH]n1	2.5%[11.4 µM]	-0.9%[11.4 µM]	-3.3%[11 µM]	1.0%[11.4 µM]	0.4%[7.6 µM]
Cc1ccc2nc3c(cc(C(=O)NCC4CCCO4)c(=N)n3CCCOC(C)C)c(=O)n2c1 (stereo not drawn)	-8.6%	0.6%	-10.5%	-10.3%	10µM*
CCOc1ccccc1CNCc1c(C(=O)O)n(Cc2ccc(F)cc2)c2cc(C)ccc12	/	-1.2%	/	/	/
CC1(C(=O)NCC2CC2)C=CC2(CCCCC2)N1C(=O)c1ccccc1 (stereo not drawn)	?	/	-2.9%	10µM*	-2.1%
COc1ccc(N2CCN(c3oc(COc4ccccc4)nc3C#N)CC2)cc1	?	7.5%	12.6µM*	0.794µM*	?
COc1cc2c(-c3ccccc3C)nc3c(c(C)nn3-c3ccccc3)c2cc1OC	/	3.9%	/	/	/
CCCn1c(=NC(=O)c2cc3ccccc3o2)c(C(=O)OCC)cc2c(=O)n3ccccc3nc21	/	3.8%	/	/	/
CCCn1c(C)nc2c(NCCCCN(C)C)nc(C)nc21	5.7%	/	0.7%	2.8%	1.5%
COc1cc(C2Nc3cccc4cccc(c34)N2)cc(OC)c1O	-10.4%	-0.5%	-9.8%	-1.5%	?
COc1ccc(NC(=O)N2CCc3c(sc4c3CCCC4)C2c2ccccc2OC)cc1 (stereo not drawn)	/	2.1%	/	/	/
COC(=O)c1cc(OC)c(OC)cc1NC(=O)C1CCC(=O)N1S(=O)(=O)c1ccc(C)cc1 (stereo not drawn)	51.7%	-1.4%	-2.1%	1.4%	10µM*
COC(=O)c1[nH]c2ccc(Cl)cc2c1NC(=O)CN1CCC(C(N)=O)CC1	?	0.4%	2.6%	15.8µM*	10.4%
COc1ncc2nc(-c3cccs3)c(=O)n(-c3ccccc3)c2n1	-6.2%	-2.9%[11.4 µM]	-3.0%	5.6%	5.01µM*
COCCn1c(=O)c(-c2cccc(C#N)c2)nc2cnc(Oc3ccc(OC)cc3)nc21	16.8%	10.2%[11.4 µM]	-5.1%	22.4%	15.8µM*
COc1ccc(N(C(=O)c2ccco2)S(=O)(=O)c2cc(OC)ccc2OC)cc1	?	0.3%	-6.2%	15.8µM*	?
COc1ccc(C/C(O)=C(\C#N)c2nc3ccccc3s2)cc1	?	?	-2.7%	31.6µM*	-14.6%
CC(=O)Oc1ccc(C(c2ccc(OC(C)=O)cc2)c2ccccn2)cc1	?	8.3%	-3.5%	2.51µM*	-0.1%
Cc1ccc(NS(=O)(=O)c2c(C)nc3sccn3c2=O)c(Cl)c1	/	-4.6%	/	/	/
CCOC(=O)CC(=O)CSc1nc(-c2cccnc2)ccc1C#N	-4.3%	-1.1%	0.4%	-2.3%	10µM*
